ELG1 genotoxic: induces genotoxicity in HEK293T cells with luciferase-tagged ELG1 | HEK293T ELG1-luciferase reporter, luminescence, 16 h | Potency, µM (highest dose often 46 µM), for inactives: at the highest dose activity change, positive = activation, most hits filed as activators | 1.3% of 330,000 active | AID 504466; also: % of control where 0% means no effect; nearly all actives have a fitted effect of over 60% in size
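Genotoxic stress is detected as increased luminescence from luciferase-tagged ELG1 in HEK293T cells, measured with ONE-Glo after a 16 hr treatment at 37 °C.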
Rab9 promoter act: activators of Rab9 promoter. Huh7 Rab9 promoter-luciferase reporter, luminescence, 24 h. Potency, µM (doses to about 9.22 µM), for the others: at the top dose activation, negative = inhibition, actives largely listed as activators. 2.8% of 320,000 active; also: % of control where 0% means no effect; nearly all actives have a fitted effect of over 60% in size
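Huh7 cells stably carrying a Rab9 promoter-luciferase reporter, 1500 cells per well in OP-MEM I with 10% FBS, treated with compound 24 hours at 37C. Luciferase activity read by luminescence after 10 minutes with Amplite reagent.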
SMN2 splice enh: enhancers of SMN2 splice variant expression. AID 1458. Potency, µM (highest dose often 46.1 µM), for inactives: at the highest dose activity change, positive = activation, actives largely listed as activators. HEK293 SMN2-luciferase splicing reporter, luminescence, 30-36 h. 2.8% of 210,000 active; also: % of control where 0% means no effect; nearly all actives have a fitted effect of over 55% in size
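HEK293 cells carry an SMN2 minigene-luciferase reporter in which exon 7 inclusion puts luciferase in frame. Cells were seeded at 2000 cells/well, attached for 10-12 hours, then exposed to compounds for 30-36 hours at 37C before ONE-Glo luminescence.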
FLuc counter: inhibits or activates purified firefly luciferase, miR-21 counter-screen | purified FLuc, Km substrates, luminescence inhibition | AID 588342 | Potency, µM (titrated, usually from 57.5 µM), inactives show at the top dose activity change, negative = inhibition, most hits filed as inhibitors | P08659 | 6.9% of 360,000 active;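 also: plate controls were vehicle for no effect and reference inhibitor for full effect; nearly all actives have a fitted effect of over 55% in size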
Target sequence (P08659 whole entry, looked up): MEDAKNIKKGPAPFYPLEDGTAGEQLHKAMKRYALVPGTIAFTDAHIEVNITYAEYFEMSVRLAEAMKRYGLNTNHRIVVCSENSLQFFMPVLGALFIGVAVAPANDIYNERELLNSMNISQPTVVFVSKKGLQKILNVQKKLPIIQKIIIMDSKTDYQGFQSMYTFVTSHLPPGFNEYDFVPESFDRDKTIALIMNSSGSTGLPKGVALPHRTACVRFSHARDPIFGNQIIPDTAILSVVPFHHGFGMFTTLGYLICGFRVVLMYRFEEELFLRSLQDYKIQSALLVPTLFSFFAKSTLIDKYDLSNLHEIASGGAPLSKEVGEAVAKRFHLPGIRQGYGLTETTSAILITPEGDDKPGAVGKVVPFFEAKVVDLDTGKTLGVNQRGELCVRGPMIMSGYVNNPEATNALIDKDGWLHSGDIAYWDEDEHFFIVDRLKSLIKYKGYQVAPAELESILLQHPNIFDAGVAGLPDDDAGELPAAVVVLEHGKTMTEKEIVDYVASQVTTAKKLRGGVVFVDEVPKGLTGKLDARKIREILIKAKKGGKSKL
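Purified P. pyralis luciferase (10nM final) with 10uM D-luciferin and 10uM ATP (Km levels) in 50mM Tris acetate pH 7.5, 10mM Mg acetate, 0.01% Tween-20, 0.05% BSA; qHTS 6-point titration, ~60 µM downward; luminescence read.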
KinaseGlo FLuc: Kinase-Glo luciferase inhibition (counter-screen) | Q27757 | Kinase-Glo luciferase, ATP luminescence, 8 min | Potency, µM (doses to about 38.3 µM), inactives show top-dose activity change, negative = inhibition, actives largely listed as inhibitors | 0.28% of 200,000 active | AID 1379; also: % is scaled to controls: 0 for no effect and ±100 for the full control effect; nearly all actives have a fitted effect of over 60% in size
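Light output from Kinase-Glo luciferase with luciferin and 10 uM ATP in 50 mM imidazole pH 7.2, KCl, MgCl2, Tween 20, BSA; compound pin-delivered, 8-min ambient incubation, then luminescence read.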
NPC1 prom act: NPC1 promoter activation | Huh7 NPC1 promoter luciferase reporter, 24 h | Potency, µM (top dose mostly 9.22 µM), without a hit: at the top dose activation, most hits filed as activators | 2.4% of 320,000 active; also: % of control where 0% means no effect; nearly all actives have a fitted effect of over 60% in size
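Readout is luciferase luminescence, reflecting NPC1 promoter activation in stably transfected Huh7 cells after 24 h compound exposure at 37 °C in reduced-serum medium with 10% FBS.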
The depositor's hits bear a star; ? = inconclusive; / = no result shown; ! = repeats disagree; [ ] = another dose, or the depositor's remark. This is a sample that favours compounds with a hit; in the whole collection about 7.3% have one here. Calls follow the shape of the dose curve; as a rule, active = well fitted curve in the direction sought with a large enough effect; inconclusive = small, poorly fitted or top-dose-only effect, or another doubt; inactive = no such curve, though single readings can be large; an effect the other way counts as inactive or inconclusive. Potency is read from the fitted curve at half-maximal effect.

SMILES	ELG1 genotoxic	Rab9 promoter act	SMN2 splice enh	FLuc counter	KinaseGlo FLuc	NPC1 prom act
CCCCN(c1ccccc1)c1ncnc2c1cnn2-c1ccc(Cl)cc1	/	/	/	13µM*	/	/
O=C(Cn1cccc1C(=O)c1ccccc1)NCCCc1ccccc1	0%	3%	/	-2%	/	-4%
COc1cc2c(=O)n(Cc3ccccc3)c(=O)n(CC(=O)C(C)(C)C)c2cc1OC	0%	0%	/	-1%	/	-2%
Cc1noc(-c2ccc(-c3noc(-c4ccc(F)cc4)n3)cc2)n1	/	/	/	-6%	/	/
O=[N+]([O-])c1ccc(/C=N/Nc2nc(NCc3ccccc3)nc(N3CCOCC3)n2)cc1	0%	-3%	1%	0%	-5%	0%
N#C/C(=C(/O)c1ccco1)c1nc2ccccc2[nH]1	2%	?	-34%	19µM*	1%	16%
O=C(CNc1ccc(Br)cc1)c1ccccc1	?	6%	-8%	?	-19%	5%
O=C(CN1CCC(Cc2ccccc2)CC1)NC(=O)NC1CCCCC1	-6%	-3%	-17%	2%	-1%	-1%
Cc1ccc(OCC(=O)NC(=S)Nc2ccc(S(=O)(=O)Nc3cc(C)on3)cc2)c(Br)c1	4%	-5%	/	1.5µM*	/	0%
CCc1ccccc1NC(=O)CSCc1cnn(-c2ccccc2)c1-n1cccc1	/	/	/	-13%	/	/
O=C(O)c1cccc(COc2ccc(CO)cc2Cl)c1	?	1.3µM*	0.04µM*	0.021µM*	-16%	1.3µM*
Cc1ccc2nc(SCC(=O)Nc3ccc(C(N)=O)cc3)[nH]c2c1	7%	-17%	/	-6%	-3%	-1%
Cc1ccc(NC(=S)Nc2ccc3[nH]c(=O)[nH]c3c2)cc1	5%	12%	/	?	/	-5%
CCN1CCN(CCCNC(=O)c2ccc3c(c2)N(Cc2ccccc2)CCS3)CC1	-3%	-4%	/	1%	/	-1%
O=C(Nc1ccc2nc[nH]c2c1)c1ccco1	?	?	8%	19µM*	-24%	19%
COc1ccccc1N1CCN(/N=C/c2ccc(Cl)c([N+](=O)[O-])c2)CC1	?	24%	/	15µM*	/	28%
COC(=O)c1sc2cccc(F)c2c1S(=O)(=O)N1CCN(c2cccc(OC)c2)CC1	/	/	/	5%	/	/
COCCc1nc2ccc(C(=O)N(C)Cc3cccc(-n4cccn4)c3)cc2o1	?	2.8µM*	/	21µM*	/	2.8µM*
Cc1cc(C(=O)N/N=C/c2ccc([N+](=O)[O-])cc2)c(C)o1	7%	11%	3%	27µM*	-19%	11%
COc1ccc(-n2c(C)cc(/C=C3\C(=O)NN(c4ccccc4)C3=O)c2C)cc1	?	27%	?	2.7µM*	0%	?
C=CCn1c(NCc2ccccc2OC)nc2ccccc21	5%	15%	/	?	/	0%
COc1ccc(NC(=O)n2ncc3c(C)cccc32)cc1OC	?	3.2µM*	/	1.9µM*	/	2.2µM*
CC(C)c1ccc(Nc2c(-c3ccco3)nc3ccccn23)cc1	/	/	?	24µM*	/	/
COc1ccc(-c2nc3nc(C)c(Cc4ccccc4)c(=O)n3[nH]2)cc1	?	14%	?	9.5µM*	0%	13%
O=C(CCN1C(=O)C2C3CCC(C3)C2C1=O)OCC(=O)c1ccccc1 (stereo not given)	0%	-2%	/	13µM*	/	-1%
SMILES	ELG1 genotoxic	Rab9 promoter act	SMN2 splice enh	FLuc counter	KinaseGlo FLuc	NPC1 prom act
CCN1CCN(c2ccc(NC(=O)c3ccccc3F)cc2Cl)CC1	?	?	10µM*	?	0%	?
CC1CCc2c(sc(NC(=O)c3nc4ncccn4n3)c2C#N)C1 (stereo not given)	?	4.5µM*	/	7.6µM*	/	3.2µM*
O=C(NC1CCCC1)c1cc2c(ccc3ccccc32)o1	4.6µM*	1µM*	13µM*	6µM*	-3%	1.4µM*
COc1ccc(C2CC(c3ccc4ccccc4c3)=NN2C(=O)COC(=O)C2CCC(=O)N2)cc1 (stereo not given)	?	1.1µM*	14µM*	24µM*	0%	1.6µM*
Cc1ccc(C(=O)n2ncn(C)c2=S)cc1	1%	-1%	16%	?	3%	1%
Cc1ccc(OCc2cc(C(=O)N3CCN(C4CCCC4)CC3)no2)cc1C	5%	28%	/	?	/	3%
CCOc1ccc2nc(NC(=O)C3=NNC(=O)CC3)sc2c1	14%	?	?	?	2%	20%
O=C(CSc1ccc(Cl)cc1)Nc1cccc(-c2nc3ccccc3[nH]2)c1	20%	?	2.8µM*	-7%	1%	16%
CCOc1ccc(N=C2NC(=O)S/C2=C\c2ccc(N(C)C)cc2)cc1	?	?	11µM*	12µM*	-3%	4.5µM*
COc1ccc(NC(=O)/C=C2\SC(=O)NC2=O)cc1	12%	-1%	23%	12µM*	2%	6%
Cc1ccc(C(=O)CCC(=O)NN2C(=O)NC3(CCCCC3)C2=O)cc1	4%	-3%	/	4%	/	-5%
O=C(Nc1ccc(O)c(C(=O)O)c1)c1cccc(NC(=O)c2ccco2)c1	-1%	-5%	/	11µM*	/	-1%
CCc1ccc(NC(=O)CC2C(=O)N(c3ccc(OC)cc3)C(=O)N2Cc2cccs2)cc1 (stereo not given)	/	/	/	-12%	/	/
Nc1ncnc(N)c1N=Nc1ccccc1	-14%	0%	/	-6%	/	20%
CCOC(=O)c1cnc(-c2ccccc2)[nH]c1=O	0%	-2%	-26%	1%	-4%	-3%
CCN1C(=O)C(CC(=O)Nc2ccc(OC)cc2)N(CCc2ccccc2)C1=S (stereo not given)	-5%	-4%	-56%	-9%	-2%	-5%
CC(=O)N(C)c1ccc(N=Nc2c(C)[nH]n(C(N)=S)c2=O)cc1	?	0.45µM*	3.2µM*	2.7µM*	0%	0.63µM*
COc1ccc(NC(=O)n2ncc3c(C)cccc32)cc1	?	0.1µM*	/	3µM*	/	0.089µM*
Cc1c(OCc2nn[nH]n2)ccc2c3c(c(=O)oc12)CCC(C)C3 (stereo not given)	4%	-4%	-8%	?	1%	23%
Cc1nc(NC(=O)c2ccccc2)sc1-c1csc(Nc2ccc(F)cc2)n1	-12%	-2%	-46%	7.6µM*	-9%	-5%
O=C1NCCC/C1=N/Nc1cc(F)ccc1F	?	?	/	19µM*	/	?
NC(=O)N/N=C/c1ccc(N2CCOCC2)s1	8%	2%	10%	?	-4%	0%
CC(=O)Nc1nc2ccc(Br)cc2s1	?	2.8µM*	8%	17µM*	-4%	3.2µM*
CCOC(=O)N1CCc2c(sc(NCc3cccc(F)c3)c2C(=O)Nc2ccc(OC)cc2OC)C1	/	/	/	15µM*	/	/
Cc1ccc(C(=O)CNc2ccc(C)cc2C)cc1	3%	2%	/	13µM*	/	-2%
